Laboratory results from PubChem BioAssay (NCI).
Compounds without any hit were thinned out: in the full panel of roughly 79,000, 15% have a hit. A number with no mark means an inactive call. Rule as the data show it: active = growth inhibition above about 70%; inactive = the rest. *1 amine or outer side, *2 acyl side, *3 side chain or, on linkers, in order; H or OH if unused. Where a SMILES comes first, the peptide text is derived from it. Bridges are numbered along the chain shown (N, C = ends). [ ]: non-standard residue; d: D form. The star is where a group is joined. ξ: configuration not given here. X16 = CC(C)C(C)C(C(=O)[*:2])N(C)[*:1]; Picolinoyl(3-OH) = O=C(c1ncccc1O)*; NMePhg = CN[CH](C(=O)O)c1ccccc1; Hyp = O=C(O)[CH]1C[CH](O)CN1; Cbz = O=C(OCc1ccccc1)*; Boc = CC(C)(C)OC(=O)*; ξNva = CCCC(N)C(=O)O; Sar = CNCC(=O)O

Assay: NCI Yeast Anticancer Drug Screen. Data for the mec2-1 strain (AID 157)
Settings: S. cerevisiae mec2-1 strain, at 50.0 µM, hits give high values
How it was run: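 Each compound was tested on mec2-1 yeast, a strain altered in DNA damage repair or cell cycle control. Growth inhibition is reported relative to vehicle.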

| Compound | growth inhibition [%] |
| --- | --- |
| O=C(O)CCCCCC1=CCCCC1 | 33.2 |
| O=C(N/N=C\c1cccc2c([N+](=O)[O-])cccc12)Nc1ccccc1 | -0.45 |
| O=C(N/N=C/c1ccccc1)c1c(F)c(F)c(F)c(F)c1F | 9 |
| CCOC(=O)C(CC(C)C)NC(=O)C(Cc1ccccc1)NC(=O)CNC(=O)OC(C)(C)C (stereo not drawn) (Boc-Gly-Phe-Leu-OEt; configuration not given here) | 7.35 |
| Cc1cc(C)[n+](C)c2cc3ccccc3cc12 | -20.2 |
| CCN(CC)CCCC(C)Nc1ccnc2ccc3nn(C)nc3c12 (stereo not given) | -4.6 |
| O=C(O)CSc1cc(Br)c(Br)cc1C(=O)O | -11.3 |
| Cc1ccc(S(=O)(=O)Oc2nc3nc4ccccc4nc3nc2OS(=O)(=O)c2ccc(C)cc2)cc1 | -2 |
| CC(c1ccccc1)n1cnc2c(=S)nc[nH]c21 (stereo not given) | -20.9 |
| CCN(CC)CC[n+]1ccc2c(C)c3[nH]c4ccccc4c3c(C)c2c1 | -2.65 |
| Cc1ccc(S(=O)(=O)c2c(N)c3nccn3c3nc4ccccc4nc23)cc1 | -68.2 |
| Cc1nc2c(o1)C(=O)c1ccccc1C2=Nc1ccc(N2CCOCC2)cc1 | 29.7 |
| CC(C)(C)n1c(=O)[nH]c(=O)n1C(C)(C)C | -18.4 |
| NS(=O)(=O)c1ccc(C(=O)O)s1 | -11.2 |
| CCOC(=O)COc1cc2c(cc1C(C)c1cc(OC)c(OC)c(OC)c1)OCO2 (stereo not given) | 2.2 |
| Cc1ccccc1CCOC(=O)c1cc([N+](=O)[O-])cc([N+](=O)[O-])c1 | 2.2 |
| CCCCCCCC/C=C\CCCCCCCC(=O)OC | 43.8 |
| CN(N=O)C(N)=NC(=O)c1ccccc1 | 10 |
| O=C(Nc1ccccc1)c1ccc2ccccc2n1 | -31 |
| Oc1ccc(C2=NNC(c3ccc(O)cc3)=NN2)cc1 | 11.9 |

| Compound | growth inhibition [%] |
| --- | --- |
| COc1ccc(-c2cc(=O)c3ccc(C)nc3[nH]2)cc1 | -30.8 |
| CCNC(=O)OCCN1C(=O)C2C3CCC(O3)C2C1=O (stereo not given) | 11.4 |
| CCCC(NC(=O)OCc1ccccc1)C(=O)NCC(=O)NCC(=O)OC (stereo not drawn) (Cbz-[ξNva]-Gly-Gly-OMe) | 0.15 |
| Cc1c(Cl)cccc1NC(=O)c1c(Cl)c(Cl)c(Cl)c(Cl)c1C(=O)O | -1.35 |
| COc1cc(C(=O)NNC(=O)C2CCC(=O)N2Cc2ccccc2)cc(OC)c1OC (stereo not given) | -4.6 |
| Cc1cccc(C)c1NC(=O)C(=O)CC(=O)c1sc(Nc2c(C)cccc2C)nc1C | -10.9 |
| CNCC(O)(C(=O)O)C(=O)O | -45.9 |
| CC(C)CC1NC(=O)C(NC(=O)c2ncccc2O)C(C)OC(=O)C(c2ccccc2)N(C)C(=O)C(C)NC(=O)C(C(C)C(C)C)N(C)C(=O)CN(C)C(=O)C2CC(O)CN2C1=O (stereo not given) ({Picolinoyl(3-OH)}-TL[Hyp][Sar][X16]A[NMePhg]; ester 1-C; configuration not given here) | 3.65 |
| N#CC1=C(O)NC(O)=C(C#N)C12C(=O)Nc1ccccc12 | 2.85 |
| COc1ccc2c(c1)C(O)C(NCc1ccccc1)C2 (stereo not given) | -7.75 |
| O=C(O)C(=O)NCc1cnccn1 | -8.25 |
| O=S(=O)(O)CCc1ccccc1 | 9.15 |
| CCOc1ccc(C(C)c2cc3c(cc2OC)OCO3)cc1 (stereo not given) | 2.3 |
| Nc1nc2[nH]c(=O)cnc2c(=O)[nH]1 | -32.3 |
| CC(=O)/C(=C\c1ccc([N+](=O)[O-])o1)C(=O)CCN(C)C | 38.4 |
| NC(N)=N/N=C/c1c(Cl)nc2sccn12 | -64.8 |
| O=C(NNC(O)C(F)(F)F)c1ccccc1 (stereo not given) | 2.4 |
| CCOC(=O)C1CCN(S(=O)(=O)c2ccccc2)CC1 | -7.3 |
| CN(C)C(=S)/N=c1\ssc(=S)n1Cc1cccs1 | -19.5 |
| CCOC(=N)CC(=O)Nc1ccccc1CC | -0.05 |
